Here are results for 1 compound from ChEMBL document CHEMBL2218924, “A broad activity screen in support of a chemogenomic map for kinase signalling research and drug discovery” (Biochem J, 2013).

Assay [1] addresses T1, Ephrin type-A receptor 3 (Homo sapiens) (UniProt P29320).
T1 sequence (whole entry): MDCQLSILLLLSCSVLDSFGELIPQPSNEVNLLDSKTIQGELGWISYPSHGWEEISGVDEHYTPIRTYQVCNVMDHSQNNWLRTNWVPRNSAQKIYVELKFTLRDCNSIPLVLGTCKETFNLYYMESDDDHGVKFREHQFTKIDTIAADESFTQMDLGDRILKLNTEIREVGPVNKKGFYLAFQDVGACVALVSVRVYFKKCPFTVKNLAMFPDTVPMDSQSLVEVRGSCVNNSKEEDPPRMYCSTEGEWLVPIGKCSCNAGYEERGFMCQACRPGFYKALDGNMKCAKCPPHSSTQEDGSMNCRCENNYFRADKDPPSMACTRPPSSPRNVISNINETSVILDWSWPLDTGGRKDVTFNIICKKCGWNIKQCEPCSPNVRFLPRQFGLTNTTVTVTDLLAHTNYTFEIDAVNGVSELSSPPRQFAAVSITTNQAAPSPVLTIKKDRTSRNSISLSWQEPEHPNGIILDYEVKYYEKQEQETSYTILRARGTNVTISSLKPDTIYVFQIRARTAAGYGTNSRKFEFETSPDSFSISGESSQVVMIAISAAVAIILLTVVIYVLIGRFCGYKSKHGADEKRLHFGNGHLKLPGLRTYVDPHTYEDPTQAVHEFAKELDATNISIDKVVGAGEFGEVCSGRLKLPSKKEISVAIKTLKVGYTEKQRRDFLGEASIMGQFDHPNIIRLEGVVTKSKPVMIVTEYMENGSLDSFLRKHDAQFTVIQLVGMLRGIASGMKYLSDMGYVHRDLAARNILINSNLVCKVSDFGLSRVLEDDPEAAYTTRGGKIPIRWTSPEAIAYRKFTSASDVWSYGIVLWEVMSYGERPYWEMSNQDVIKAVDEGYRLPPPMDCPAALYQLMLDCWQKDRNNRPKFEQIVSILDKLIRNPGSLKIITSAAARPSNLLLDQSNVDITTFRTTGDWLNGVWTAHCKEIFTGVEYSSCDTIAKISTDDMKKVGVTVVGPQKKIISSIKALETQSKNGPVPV
As to conditions: at 10 µM.

In assay [2] the target is Ephrin type-A receptor 4 (Homo sapiens) (UniProt P54764). As to conditions: at 1 µM.
Ephrin type-A receptor 4 (Homo sapiens), sequence (P54764 whole entry): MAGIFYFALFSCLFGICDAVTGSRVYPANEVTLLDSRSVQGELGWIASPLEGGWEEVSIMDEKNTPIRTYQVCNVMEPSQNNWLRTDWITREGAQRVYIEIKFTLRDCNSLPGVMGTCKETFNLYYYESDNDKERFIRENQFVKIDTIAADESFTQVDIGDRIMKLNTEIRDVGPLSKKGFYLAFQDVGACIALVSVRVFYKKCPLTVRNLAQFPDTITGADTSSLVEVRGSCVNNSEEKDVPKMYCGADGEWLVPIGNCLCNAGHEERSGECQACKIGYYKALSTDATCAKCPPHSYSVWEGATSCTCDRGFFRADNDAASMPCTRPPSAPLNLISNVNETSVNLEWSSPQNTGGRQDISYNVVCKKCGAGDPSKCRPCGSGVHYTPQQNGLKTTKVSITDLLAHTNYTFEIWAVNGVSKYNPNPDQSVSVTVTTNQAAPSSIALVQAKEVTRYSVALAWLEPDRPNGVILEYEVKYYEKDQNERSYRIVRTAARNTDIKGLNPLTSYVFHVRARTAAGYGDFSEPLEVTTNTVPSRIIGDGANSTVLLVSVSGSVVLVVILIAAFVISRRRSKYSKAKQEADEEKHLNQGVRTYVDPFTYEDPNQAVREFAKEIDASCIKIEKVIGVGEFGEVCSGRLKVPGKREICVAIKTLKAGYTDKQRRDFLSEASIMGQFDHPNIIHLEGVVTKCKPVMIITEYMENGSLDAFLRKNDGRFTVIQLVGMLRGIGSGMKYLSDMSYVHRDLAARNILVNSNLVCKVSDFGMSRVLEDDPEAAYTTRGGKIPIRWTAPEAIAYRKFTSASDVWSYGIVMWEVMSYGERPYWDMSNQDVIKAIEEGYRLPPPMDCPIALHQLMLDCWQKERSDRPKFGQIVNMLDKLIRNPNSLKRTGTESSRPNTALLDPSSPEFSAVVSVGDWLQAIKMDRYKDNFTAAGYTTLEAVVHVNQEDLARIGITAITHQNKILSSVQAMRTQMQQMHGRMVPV
Assay [3] has the same target. As to conditions: at 10 µM.
Assay [4] addresses Ephrin type-A receptor 5 (Homo sapiens) (UniProt P54756). The note with it: at 1 µM.
The target is the same in assay [5]. As to conditions: at 10 µM.
Assay [6] deals with Ephrin type-A receptor 7 (Homo sapiens) (UniProt Q15375). As to conditions: at 1 µM.
Ephrin type-A receptor 7 (Homo sapiens), sequence (Q15375 28-998 limits assumed): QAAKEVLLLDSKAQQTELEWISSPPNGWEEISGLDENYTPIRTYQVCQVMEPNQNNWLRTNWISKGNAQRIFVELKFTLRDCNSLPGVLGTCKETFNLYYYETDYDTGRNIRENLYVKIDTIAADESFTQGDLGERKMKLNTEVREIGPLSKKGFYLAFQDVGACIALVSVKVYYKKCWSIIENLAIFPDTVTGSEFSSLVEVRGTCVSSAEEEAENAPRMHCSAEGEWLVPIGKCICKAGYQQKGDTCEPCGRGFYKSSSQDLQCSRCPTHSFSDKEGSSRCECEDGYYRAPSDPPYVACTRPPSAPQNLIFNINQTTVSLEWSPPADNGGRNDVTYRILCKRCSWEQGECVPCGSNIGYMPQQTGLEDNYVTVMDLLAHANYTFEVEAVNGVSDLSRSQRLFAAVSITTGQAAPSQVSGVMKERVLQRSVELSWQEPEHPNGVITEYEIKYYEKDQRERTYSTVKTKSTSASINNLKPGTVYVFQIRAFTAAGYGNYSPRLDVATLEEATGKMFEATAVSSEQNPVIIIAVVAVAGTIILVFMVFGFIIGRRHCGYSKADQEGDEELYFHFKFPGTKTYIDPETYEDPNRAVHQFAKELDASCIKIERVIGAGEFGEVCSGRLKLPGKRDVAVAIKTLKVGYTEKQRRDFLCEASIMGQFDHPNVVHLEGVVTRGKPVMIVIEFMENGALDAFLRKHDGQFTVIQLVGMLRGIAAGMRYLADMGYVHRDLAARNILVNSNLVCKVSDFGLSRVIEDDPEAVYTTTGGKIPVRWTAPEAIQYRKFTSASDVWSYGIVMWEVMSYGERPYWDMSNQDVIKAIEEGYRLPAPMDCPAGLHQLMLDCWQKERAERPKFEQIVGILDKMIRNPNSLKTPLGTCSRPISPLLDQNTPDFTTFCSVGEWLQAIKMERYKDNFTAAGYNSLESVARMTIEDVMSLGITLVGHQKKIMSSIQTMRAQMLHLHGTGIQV
The target is the same in assay [7]. As to conditions: at 10 µM.
Assay [8] addresses T2, Ephrin type-A receptor 8 (Homo sapiens) (UniProt P29322).
T2 sequence (whole entry): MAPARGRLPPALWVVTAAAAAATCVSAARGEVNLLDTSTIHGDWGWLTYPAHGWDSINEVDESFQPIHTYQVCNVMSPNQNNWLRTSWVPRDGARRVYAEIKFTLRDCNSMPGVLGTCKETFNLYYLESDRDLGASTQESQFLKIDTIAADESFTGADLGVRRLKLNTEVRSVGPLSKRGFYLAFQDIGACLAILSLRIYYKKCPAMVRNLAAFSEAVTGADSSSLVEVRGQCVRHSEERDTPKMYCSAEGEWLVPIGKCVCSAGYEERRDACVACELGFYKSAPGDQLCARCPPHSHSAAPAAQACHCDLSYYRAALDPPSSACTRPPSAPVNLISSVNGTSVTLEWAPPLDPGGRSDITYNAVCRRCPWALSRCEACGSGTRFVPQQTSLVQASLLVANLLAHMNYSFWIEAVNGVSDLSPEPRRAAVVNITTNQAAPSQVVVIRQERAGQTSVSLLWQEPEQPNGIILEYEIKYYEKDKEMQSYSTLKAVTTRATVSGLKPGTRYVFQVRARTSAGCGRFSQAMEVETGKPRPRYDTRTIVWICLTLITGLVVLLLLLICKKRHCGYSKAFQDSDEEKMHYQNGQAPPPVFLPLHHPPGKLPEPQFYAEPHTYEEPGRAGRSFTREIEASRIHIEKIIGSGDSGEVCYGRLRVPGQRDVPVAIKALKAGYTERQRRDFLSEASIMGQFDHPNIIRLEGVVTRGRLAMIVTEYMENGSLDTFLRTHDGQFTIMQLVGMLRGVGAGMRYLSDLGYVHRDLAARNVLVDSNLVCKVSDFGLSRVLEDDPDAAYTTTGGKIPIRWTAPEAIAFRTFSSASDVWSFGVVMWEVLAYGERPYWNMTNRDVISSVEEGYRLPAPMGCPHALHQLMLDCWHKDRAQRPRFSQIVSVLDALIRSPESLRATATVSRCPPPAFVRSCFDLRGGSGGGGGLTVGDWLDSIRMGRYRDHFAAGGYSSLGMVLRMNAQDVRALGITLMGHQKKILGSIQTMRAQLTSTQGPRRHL
The note with it: at 1 µM.

For assay [9], the target named is T2, Ephrin type-A receptor 8 (Homo sapiens). The note with it: at 10 µM.
For assay [10], the target named is T3, Ephrin type-B receptor 1 (Homo sapiens) (UniProt P54762).
T3 sequence (whole entry): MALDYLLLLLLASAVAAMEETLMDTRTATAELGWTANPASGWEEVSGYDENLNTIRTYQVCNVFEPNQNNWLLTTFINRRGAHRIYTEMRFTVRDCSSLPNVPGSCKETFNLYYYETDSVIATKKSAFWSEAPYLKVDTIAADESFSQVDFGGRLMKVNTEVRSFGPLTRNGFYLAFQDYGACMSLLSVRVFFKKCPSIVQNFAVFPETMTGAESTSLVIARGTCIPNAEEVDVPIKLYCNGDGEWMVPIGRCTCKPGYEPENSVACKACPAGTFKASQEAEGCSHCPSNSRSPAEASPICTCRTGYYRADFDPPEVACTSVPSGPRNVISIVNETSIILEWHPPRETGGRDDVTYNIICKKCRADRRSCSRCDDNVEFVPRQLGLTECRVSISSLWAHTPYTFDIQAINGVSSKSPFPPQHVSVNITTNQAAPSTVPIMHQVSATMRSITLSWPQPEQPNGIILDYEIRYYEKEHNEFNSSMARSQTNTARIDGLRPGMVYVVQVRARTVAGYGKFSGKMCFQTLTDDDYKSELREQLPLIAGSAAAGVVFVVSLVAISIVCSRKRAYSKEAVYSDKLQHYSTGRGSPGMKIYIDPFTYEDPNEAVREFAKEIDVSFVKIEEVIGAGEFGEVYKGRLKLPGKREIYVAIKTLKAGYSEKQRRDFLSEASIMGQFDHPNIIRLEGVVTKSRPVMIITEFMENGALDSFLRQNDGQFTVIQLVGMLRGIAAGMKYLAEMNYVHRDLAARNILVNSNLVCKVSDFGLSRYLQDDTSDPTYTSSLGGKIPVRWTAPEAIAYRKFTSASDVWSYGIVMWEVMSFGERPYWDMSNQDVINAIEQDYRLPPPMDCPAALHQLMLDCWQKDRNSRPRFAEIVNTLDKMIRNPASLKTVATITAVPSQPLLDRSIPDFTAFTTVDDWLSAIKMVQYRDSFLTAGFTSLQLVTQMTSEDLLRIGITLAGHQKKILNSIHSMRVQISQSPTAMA
As to conditions: at 1 µM.

Each structure is given as a SMILES string.

Ephrin type-A receptor 5 (Homo sapiens), sequence (P54756 whole entry): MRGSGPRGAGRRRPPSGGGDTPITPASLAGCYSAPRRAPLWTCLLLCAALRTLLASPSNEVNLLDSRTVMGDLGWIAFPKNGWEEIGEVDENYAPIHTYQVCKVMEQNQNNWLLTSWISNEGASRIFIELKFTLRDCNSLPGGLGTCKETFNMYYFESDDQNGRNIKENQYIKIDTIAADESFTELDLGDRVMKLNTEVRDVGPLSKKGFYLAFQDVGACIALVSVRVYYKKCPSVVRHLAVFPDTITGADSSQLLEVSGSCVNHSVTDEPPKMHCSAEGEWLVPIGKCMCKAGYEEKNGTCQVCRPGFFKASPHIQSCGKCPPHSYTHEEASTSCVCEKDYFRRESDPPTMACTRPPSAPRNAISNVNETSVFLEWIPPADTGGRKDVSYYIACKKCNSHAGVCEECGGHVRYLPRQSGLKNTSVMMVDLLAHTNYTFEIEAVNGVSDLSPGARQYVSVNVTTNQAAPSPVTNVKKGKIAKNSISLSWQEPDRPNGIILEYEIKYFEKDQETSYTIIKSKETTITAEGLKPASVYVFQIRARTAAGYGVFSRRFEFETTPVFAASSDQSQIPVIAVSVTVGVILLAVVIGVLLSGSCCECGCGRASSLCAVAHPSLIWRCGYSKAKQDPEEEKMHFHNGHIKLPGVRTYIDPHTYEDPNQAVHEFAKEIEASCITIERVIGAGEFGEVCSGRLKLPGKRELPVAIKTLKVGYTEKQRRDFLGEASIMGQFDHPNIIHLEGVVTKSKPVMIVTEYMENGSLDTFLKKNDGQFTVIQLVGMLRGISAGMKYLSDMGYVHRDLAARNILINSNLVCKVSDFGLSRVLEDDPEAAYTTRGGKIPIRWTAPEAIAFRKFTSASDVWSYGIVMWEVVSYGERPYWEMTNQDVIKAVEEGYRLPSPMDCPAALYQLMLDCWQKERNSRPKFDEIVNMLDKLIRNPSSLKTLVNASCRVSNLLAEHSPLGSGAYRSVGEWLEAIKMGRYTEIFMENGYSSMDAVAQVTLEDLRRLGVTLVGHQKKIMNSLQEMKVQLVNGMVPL

One may read the residual activity as the signal under treatment as a percentage of the control signal. For the compound `COc1ccc(CNc2nc(N(CCO)CCO)nc3c2ncn3C(C)C)cc1`, the residual activity in [1] stood at 90%; in assay [2] it was 110%; in assay [3], 110%; in assay [4] it was 126%; in assay [5], 105%; in assay [6], 92%. Also, the residual activity is 73% in [7], 99% in assay [8], 88% in [9] and 105% in assay [10].
